Source: PubChem BioAssay (National Center for Advancing Translational Sciences (NCATS))
This is a sample that favours compounds with a hit; in the whole collection about 19% have one here.
Shiga toxin inh: blocks Shiga toxin action in Vero cells | Vero cells, Shiga toxin protein synthesis inhibition reporter | inhibition, % at 38.7 µM | 9.2% of 290,000 active; in the data active = inhibition mostly above about 28%, no sharp cut-off; inactive = mostly below about 43%; also: 0% is about no effect
Marburg entry inh: blocks Marburg virus binding to or entry into cells | Potency, µM (titrated, usually from 37.8 µM), without a hit: at the top dose activity change, negative = inhibition, actives largely listed as inhibitors | 1.8% of 300,000 active | AID 540276 | Marburg virus pseudotyped entry inhibition, cell reporter; calls by dose curve; tested in HEK293 cells; also: potency is read from the fitted curve at half-maximal effect; % is scaled to controls: 0 for no effect and ±100 for the full control effect
Cycloheximide cs: counter-screen hit for Shiga toxin inhibitors, cycloheximide; cell reporter, cycloheximide protein synthesis inhibition counterscreen; max response, %; 12% of 300,000 active; in the data active = max response mostly above about 13%, no sharp cut-off; inactive = mostly below about 14%; also: read at 38.3 µM for the half of the compounds with a filed dose; 0% is about no effect
Pf growth 96h: P. falciparum growth inhibition at 96 hours; P. falciparum luciferase reporter growth, 96 h; 6.9% of 320,000 active; Potency, µM (series often up to 28.7 µM), without a hit: at the highest dose activity change, negative = inhibition, hits mostly inhibitors; also: potency is read from the fitted curve at half-maximal effect; % is scaled to controls: 0 for no effect and ±100 for the full control effect
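Erythrocytes infected with luciferase-expressing P. falciparum were dispensed at 2% hematocrit and 0.05% parasitemia (final), then incubated with compounds 96 hours at 37 C in 5% CO2. Luminescence after detection reagent addition reported growth.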
Pf growth 48h: inhibits P. falciparum growth in the first generation, 48 h; AID 504832; Potency, µM (top dose mostly 28.7 µM), for inactives: at the top dose activity change, negative = inhibition, most hits filed as inhibitors; P. falciparum luciferase growth in erythrocytes, 48 h; 5.9% of 310,000 active; also: potency is read from the fitted curve at half-maximal effect; % is scaled to controls: 0 for no effect and ±100 for the full control effect
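Growth was read as firefly luciferase luminescence after a 48 h, 37 C, 5% CO2 exposure of compounds to reporter-bearing P. falciparum cultures (0.1% parasitemia, 2% hematocrit final) in Albumax-supplemented RPMI 1640.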
Lassa entry inh: blocks Lassa virus binding to or entry into cells; Lassa virus pseudotype entry inhibition, cell reporter; Potency, µM (top dose mostly 37.9 µM), without a hit: at the top dose activity change, negative = inhibition, most hits filed as inhibitors; 1.2% of 300,000 active; AID 540256; calls by dose curve; tested in HEK293 cells; also: potency is read from the fitted curve at half-maximal effect; % is scaled to controls: 0 for no effect and ±100 for the full control effect; nearly all actives have a fitted effect of over 50% in size
Active calls of the source: *; [ ] = dose if it differs, or a comment. Unless noted, calls follow the shape of the dose curve; as a rule, active = well fitted inhibition curve with a large enough effect; inconclusive = small, poorly fitted or top-dose-only effect, or another doubt; inactive = no such curve, though single readings can be large or run the other way.

`O=C(CN1CCC(n2nnc3cc(C(F)(F)F)ccc32)CC1)Nc1ccc2c(c1)OCCO2` gave Shiga toxin inh 91, Marburg entry inh inconclusive, Cycloheximide cs 46*, Pf growth 96h 11%, Pf growth 48h 12µM* and Lassa entry inh inconclusive.
For O=C(Nc1ccc(Cl)cc1[N+](=O)[O-])c1ccc2c(c1)OCCO2 the results were Shiga toxin inh 67*, Marburg entry inh -28%, Cycloheximide cs 40*, Pf growth 96h inconclusive, Pf growth 48h 136% and Lassa entry inh 2%.
For COc1ccc(-c2ccc3cc(C(=O)O)ccc3c2)cc1C12CC3CC(CC(C3)C1)C2 the results were Pf growth 96h -3% and Pf growth 48h 11%.
`Cc1c(C(=O)NCC2CCCO2)oc2ccc3c(c12)C(=O)CC(C)(C)O3` (configuration not stated) gave Shiga toxin inh 75*, Marburg entry inh inconclusive, Cycloheximide cs 40*, Pf growth 96h -20%, Pf growth 48h 0% and Lassa entry inh inconclusive.
`O=[N+]([O-])C(/C=C(\Cl)[N+](=O)[O-])=C1N(Cc2ccc(Cl)nc2)CCN1Cc1ccc(Cl)nc1` gave Shiga toxin inh 16, Marburg entry inh -17%, Cycloheximide cs 7, Pf growth 96h 6.6µM*, Pf growth 48h 2.3µM* and Lassa entry inh -13%.
Screening COC(=O)C1=C(C(=O)OC)[C@@H]2Nc3ccccc3[C@@]23C[C@@H](C(=O)OC)N(C(=O)N2CCNC2=O)C3=N1 returned Marburg entry inh 8%[14.2 µM].
For O=C(N/N=C/c1ccccc1C(=O)O)c1cc(-c2ccc3c4c(cccc24)CC3)n[nH]1 the results were Shiga toxin inh -8, Marburg entry inh inconclusive, Cycloheximide cs -5, Pf growth 96h -18%, Pf growth 48h inconclusive and Lassa entry inh 5%.
Screening Cc1cc(Nc2ccc3c(c2)OCCO3)n2nc(C)nc2n1 returned Shiga toxin inh 4, Cycloheximide cs -4 and Pf growth 96h 105%.
For CCOc1cc(S(=O)(=O)N2CC=C(c3ccc(F)cc3)CC2)c(OCC)cc1-n1cnnn1 the results were Shiga toxin inh -8, Marburg entry inh inconclusive, Cycloheximide cs 2, Pf growth 96h inconclusive, Pf growth 48h 7.4µM* and Lassa entry inh -27%.
`Cc1cc(/C=N/Nc2ccc([N+](=O)[O-])cn2)c(C)n1-c1ccc(C(=O)O)cc1` gave Shiga toxin inh 26, Marburg entry inh 10%[46.1 µM], Cycloheximide cs -1, Pf growth 96h inconclusive, Pf growth 48h 46% and Lassa entry inh 21%.
`CC1CCN(C(=O)CCN2C(=O)/C(=C/c3cccs3)SC2=S)CC1` gave Shiga toxin inh -11, Marburg entry inh inconclusive, Cycloheximide cs -4, Pf growth 96h 39%, Pf growth 48h -7% and Lassa entry inh 5.6µM*.
For Cc1ccc(S(=O)(=O)Cn2nnnc2C(C(C)C)N2CCN(c3nc4ccccc4s3)CC2)cc1 (configuration not stated) the results were Shiga toxin inh 2, Marburg entry inh inconclusive, Cycloheximide cs 1, Pf growth 96h inconclusive, Pf growth 48h 4.7µM* and Lassa entry inh inconclusive.
For COC(=O)c1cc2c(cc1N)OCCO2 the results were Shiga toxin inh 26, Marburg entry inh -1%[46.1 µM], Cycloheximide cs 25*, Pf growth 96h 4%, Pf growth 48h 30% and Lassa entry inh inconclusive.
Screening Cc1nc(CC(=O)c2ccc(O)cc2O)cs1 returned Shiga toxin inh 30, Marburg entry inh 19%, Cycloheximide cs 12, Pf growth 96h 39%, Pf growth 48h 7% and Lassa entry inh inconclusive.
Cc1cccc(C)c1OCc1cc(C(=O)NC2CCC2)no1 was read as Shiga toxin inh 37*, Cycloheximide cs 37*, Pf growth 96h 2% and Pf growth 48h inconclusive.
Screening CC1CN(c2c(F)c(N)c3c(=O)c(C(=O)O)cn(C4CC4)c3c2F)CC(C)N1 (configuration not stated) returned Shiga toxin inh -2, Cycloheximide cs -4, Pf growth 96h 4.8µM* and Pf growth 48h 7.6µM*.
Screening CC(C)(N)C(=O)N[C@@H](Cc1cnc[nH]1)C(=O)N[C@H](Cc1ccc2ccccc2c1)C(=O)N[C@H](Cc1ccccc1)C(=O)N[C@@H](CCCCN)C(N)=O returned Shiga toxin inh 3 and Cycloheximide cs 10.
`COCCN1CCN(C(=O)c2cc(COc3ccc(F)c(F)c3)on2)CC1` gave Shiga toxin inh 26, Marburg entry inh 9%, Cycloheximide cs 27*, Pf growth 96h inconclusive, Pf growth 48h 14% and Lassa entry inh 16%.
COc1ccc(NC(=O)CSc2nnc(Cc3cccn3C)n2-c2ccc(OC)cc2)cc1 was read as Shiga toxin inh -17, Marburg entry inh -9%, Cycloheximide cs -3, Pf growth 96h inconclusive, Pf growth 48h inconclusive and Lassa entry inh -8%.
For O=C1OC(CCl)CN1Cc1ccc([N+](=O)[O-])cc1 (configuration not stated) the results were Marburg entry inh inconclusive and Lassa entry inh 2%[46.1 µM].
For CCCCCOC(=O)NC1CCS(=O)(=O)C1 (configuration not stated) the results were Shiga toxin inh 8, Cycloheximide cs 14, Pf growth 96h -13% and Pf growth 48h 20%.
For CCn1c(CCNC(=O)c2cccs2)nnc1SCC(=O)Nc1cccc(Cl)c1 the results were Marburg entry inh -28% and Lassa entry inh 6%.
`COC(=O)C(CCSC)NC(=O)c1cc2c(n(-c3ccccc3)c1=O)CC(C)(C)CC2=O` (configuration not stated) gave Shiga toxin inh 6, Marburg entry inh 13%[46.1 µM], Cycloheximide cs -4, Pf growth 96h 3.7µM*, Pf growth 48h -20% and Lassa entry inh 19%[46.1 µM].
Cn1cccc1Cc1nnc(SCC(=O)Nc2cccc(Cl)c2)n1-c1ccc(F)cc1 was read as Shiga toxin inh -14, Marburg entry inh -21%, Cycloheximide cs -7, Pf growth 96h 8.3µM*, Pf growth 48h inconclusive and Lassa entry inh -9%.
`O=C(N[C@@H](Cc1ccccc1)c1nc2ccccc2[nH]1)c1cc([N+](=O)[O-])ccc1Cl` gave Shiga toxin inh 10, Marburg entry inh inconclusive, Cycloheximide cs -1, Pf growth 96h inconclusive, Pf growth 48h 15µM* and Lassa entry inh -15%.
For CN(C(=O)c1ccc(Br)o1)C1CCCCC1 the results were Shiga toxin inh 67*, Cycloheximide cs 33*, Pf growth 96h inconclusive and Pf growth 48h 41%.
`Oc1ccc(C[C@@H]2CNCCN2CCC23CC4CC(CC(C4)C2)C3)cc1` gave Pf growth 96h 2.1µM* and Pf growth 48h 10µM*.
Screening O=S(=O)(c1ccc2c(c1)CCCN2)N1CCCC1 returned Pf growth 96h -11% and Pf growth 48h -16%.
O=C(O)c1cc(NC(=O)c2ccc([N+](=O)[O-])cc2)cc(NC(=O)c2ccc([N+](=O)[O-])cc2)c1 was read as Shiga toxin inh 5, Marburg entry inh 7%[46.1 µM], Cycloheximide cs -4, Pf growth 96h 64% and Lassa entry inh 19%[46.1 µM].
`COc1ccc(S(=O)(=O)N2CCCCC2)cc1NC(=O)c1ccc(OC)c(OC)c1` gave Marburg entry inh -8%, Pf growth 96h inconclusive, Pf growth 48h inconclusive and Lassa entry inh inconclusive.
